Whole data set: some 110,000 compounds, median “z-score” near -0.1, cut for the highest 2% near 2. This is one part of a sample in which the highest values are shown more often than they occur. Active and inactive are the calls of the source.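 How the source made its calls: active means z-score in the third read window above 3 or below -3; inactive means the rest.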
The compounds below were run against Metabotropic glutamate receptor 8 (Rattus norvegicus) (UniProt P70579) (assay: mGluR8 Gi/Go-coupled signaling modulation – cell-based, rat, thallium flux, HTS, primary screen (AID 488969)). Conditions: HEK293 rat mGluR8, GIRK (G protein-gated inwardly rectifying potassium channel) thallium flux, FluoZin2; at 10 µM; stronger effect = higher value; submaximal glutamate (EC20) added with thallium.
Chain of Metabotropic glutamate receptor 8 (Rattus norvegicus) (P70579 whole entry, looked up): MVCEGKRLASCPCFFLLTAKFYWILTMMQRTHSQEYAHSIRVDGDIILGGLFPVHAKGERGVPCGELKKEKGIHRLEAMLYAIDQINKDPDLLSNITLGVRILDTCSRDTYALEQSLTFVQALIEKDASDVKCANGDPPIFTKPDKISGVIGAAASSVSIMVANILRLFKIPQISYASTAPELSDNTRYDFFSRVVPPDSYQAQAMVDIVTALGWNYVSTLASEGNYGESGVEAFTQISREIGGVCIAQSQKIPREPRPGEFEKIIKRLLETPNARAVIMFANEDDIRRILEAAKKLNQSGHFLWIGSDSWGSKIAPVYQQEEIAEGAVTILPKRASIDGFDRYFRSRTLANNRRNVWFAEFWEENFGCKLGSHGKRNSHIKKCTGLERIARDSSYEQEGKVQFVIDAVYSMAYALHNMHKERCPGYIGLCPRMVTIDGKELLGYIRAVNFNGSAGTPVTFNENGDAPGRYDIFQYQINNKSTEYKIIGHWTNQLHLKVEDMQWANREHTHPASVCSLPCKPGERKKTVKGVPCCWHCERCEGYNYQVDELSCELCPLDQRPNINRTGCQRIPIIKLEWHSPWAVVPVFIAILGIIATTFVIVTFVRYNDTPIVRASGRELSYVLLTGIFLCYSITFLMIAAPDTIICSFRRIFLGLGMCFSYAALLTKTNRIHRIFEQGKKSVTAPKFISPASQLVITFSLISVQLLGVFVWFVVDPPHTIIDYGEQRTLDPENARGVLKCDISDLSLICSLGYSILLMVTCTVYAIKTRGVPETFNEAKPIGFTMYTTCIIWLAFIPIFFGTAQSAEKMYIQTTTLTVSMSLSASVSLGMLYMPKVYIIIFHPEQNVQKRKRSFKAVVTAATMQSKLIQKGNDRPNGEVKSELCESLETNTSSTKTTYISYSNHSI

Compound | z-score
Cc1ccc2[nH]c(=O)c(CN(Cc3cccs3)S(=O)(=O)c3ccc4c(c3)OCCO4)cc2c1 | 0.0485
Cc1ccc(-n2c(N)c(C(=O)NCc3cccnc3)sc2=S)cc1 | 0.285
COC(=O)Cc1csc(Nc2ccccc2Cl)n1 | 0.0565
CCCCNC(=S)Nc1cccc2cnccc12 | -0.208
COc1ccccc1CC(=O)Nc1ccc(-c2noc(COc3ccc(Cl)c(C)c3)n2)cc1 | -0.166
O=C1C=C(NCc2ccccc2)CCC1 | -0.0868
O=C(NNC(=S)NC1CCCCC1)c1cccc(S(=O)(=O)Nc2ccccc2Cl)c1 | -0.537
COc1cccc(N2CCN(Cc3nc(N)nc(Nc4ccccc4OC)n3)CC2)c1 | -0.203
Cc1ccc(C)c(N(CC(=O)NN=C2CCCCCCC2)S(C)(=O)=O)c1 | -0.202
S=C(Nc1ccc(Oc2ccccc2)cc1)NC1CCCCCC1 | 0.425
CC1CCN(C(=S)NC2CCCCC2)CC1 | -0.176
CC12CC3CC(C)(C1)CC(CN1CCOCC1)(C3)C2 | -0.06
Cc1ccc(OCC(=O)Nc2cccc(S(=O)(=O)N3CCCCC3)c2)c([N+](=O)[O-])n1 | 0.216
O=C(O)COCCN1CCN(C(c2ccccc2)c2ccc(Cl)cc2)CC1 (stereo unspecified) | 0.16
Cc1ccc(OCC(=O)NC(=S)Nc2cccc(C)n2)cc1 | 1.99
CCCN1CNC(=S)N(CC2CCCO2)C1 (stereo unspecified) | 0.136
CCOC(=O)C1=C(C)N=C2SC(C)C(=O)N2C1c1ccc(OCC)c(OCC)c1 (stereo unspecified) | 0.125
CC(C)c1nc(=S)n(-c2ccccc2)[nH]1 | 4.41 (active)
O=C(CN(Cc1ccco1)C(=O)c1ccc(Cl)cc1)Nc1ccc(Cl)c(Cl)c1 | -0.0983

Compound | z-score
OCCNCCOc1ccccc1-c1ccccc1 | -0.00757
CC(/C=N/NC(=O)c1nn(C)c(C)c1Br)=C\c1ccccc1 | -0.0235
CO/N=C/NC(=O)c1c(OC)ccnc1Oc1cccc(C(F)(F)F)c1 | 0.0176
O=c1[nH]cnc2c1sc1nc(-c3ccccc3)c3c(c12)CCCC3 | 0.204
CC(=O)c1c(C)[nH]c(C(=O)CSc2ncnc3sc(-c4ccccc4)cc23)c1C | 5.38 (active)
COc1cccc(-c2nc(CS(=O)CC(=O)O)c(C)o2)c1 (stereo unspecified) | 0.0172
Cn1c(=O)c2c(nc(SCC(=O)NCc3ccco3)n2C)n(C)c1=O | 0.332
CCOc1ccc(N(CC(=O)NN=C2CCN(C)CC2)S(C)(=O)=O)cc1 | -0.0704
CCOc1ccc(C2=C(C=Nc3c(C)n(C)n(-c4ccccc4)c3=O)C(c3ccc(F)cc3)c3ccccc3O2)cc1 (stereo unspecified) | 1.53
Oc1oc(-c2ccccc2)nc1C=Nc1cccc2ccccc12 | -0.00127
CCC(COC(=O)Nc1cccc(C)c1C)NC(=O)OCC(C)C (stereo unspecified) | -0.549
COCC(C)n1c(C)cc(C(=O)COC(=O)c2oc3ccccc3c2C)c1C (stereo unspecified) | -0.927
NC(=S)N=Nc1c(O)n(Cc2ccc(F)cc2)c2ccccc12 | 1.76
CCOCCCNC(=O)C(NC(=O)CC1NC(=O)NC1=O)c1ccc(Cl)cc1 (stereo unspecified) | -0.134
Cc1cc(C)nc(-n2nc(C)cc2NC(=O)CNC(C)c2ccccc2)n1 (stereo unspecified) | 0.124
COc1cc(/C=N/NC(=O)c2sc(N)c(C#N)c2C)cc(Br)c1O | -0.544
CC(C)C(=O)Nc1ccc(C(=O)N2CCN(C(=O)c3ccco3)CC2)cc1 | 0.196
Fc1ccccc1N1CCN(CCCNc2ccc3nncn3n2)CC1 | 0.731
CCOC(=O)CN1C(=O)C(C)(C)Oc2ccc(C(=O)NC(C)(C)CC)cc21 | 0.0354

Compound | z-score
COc1ccc(C(=O)NC(=S)NCCO)cc1Br | 4.72 (active)
C/C(=N\NC(=O)c1ccccc1O)c1ccc(Br)s1 | 2.99
COC(=O)c1ccc(CSc2n[nH]c(C)n2)o1 | -0.0591
O=C(Nc1ccc(Cl)cc1)C1=Cc2cc(Cl)ccc2OC1 | -0.109
COc1cc(Cn2ccnc2)c(OC)cc1Cn1ccnc1 | -0.198
S=c1[nH]cc(-c2ccccc2)n1-c1ccccc1 | 0.267
Cc1ccccc1C(=O)Oc1cccc(Nc2ncnc3ccccc23)c1 | -1.4
CCOC(=O)C1=C(C)N(C)C(=O)NC1c1ccc(C)s1 (stereo unspecified) | -0.0391
O=c1c2cccnc2[nH]c(=S)n1Cc1ccccc1 | 3 (active)
COC(=O)c1ccc(Cl)c(NC(=O)CN2CCN(Cc3ccccc3)CC2)c1 | -0.236
CC(NC(=O)Cc1cccs1)C(c1cccs1)N1CCOCC1 (stereo unspecified) | -0.108
Cc1cccc(NC(=O)N(Cc2nc3ccccc3c(=O)[nH]2)C2CCCC2)c1 | 2.35
Cn1c2c(c(O)c(-c3ccccc3)c1=O)C(=O)CC(C)(C)C2 | -0.119
CCOc1ccc2nc(NC(=O)CS(=O)(=O)c3ccc(C)cc3)sc2c1 | -0.503
Cc1cccc(C(=O)NC(=S)NNC(=O)c2ccccc2Cl)c1 | 5.34 (active)
CCCCN(CCCNC(=O)C1CCN(S(=O)(=O)N2CCOCC2)CC1)Cc1ccccc1 | 2.95
COc1cccc(N(CC(=O)Nc2cccc(C(C)=O)c2)S(C)(=O)=O)c1 | 4.2 (active)
COC(=O)c1ccccc1NC(=O)c1ccc(COc2ccc3c(c2)CCC3)cc1 | -0.271

— PubChem BioAssay AID488969 (Vanderbilt High Throughput Screening Facility, 2010)
